High-throughput results from PubChem.
Most compounds without a hit are left out; they make up all but 11% or so of the library.
NS1 function inh – influenza NS1 inhibition. AID 2326. 270,000 compounds, 0.4% hits. Potency, µM (series often up to 46.1 µM); calls by dose curve; further: actives are rising curves; nearly all actives have a fitted effect of over 50% in size
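OD600 was taken as the measure of yeast growth restored by compound in an NS1-expressing S. cerevisiae strain. Cells had been washed out of glucose medium and diluted 1:100 into galactose -URA medium, pH 6.0.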
Pf growth 48h – inhibits P. falciparum growth in the first generation, 48 h; P. falciparum luciferase growth in erythrocytes, 48 h; Potency, µM (doses to about 28.7 µM), usual class: inhibitors; 310,000 compounds, 5.9% hits
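Read-out is firefly luciferase luminescence from an integrated reporter in P. falciparum, so falling signal marks reduced parasite growth. Infected erythrocytes were at 2% hematocrit and 0.1% parasitemia (final) in Albumax-supplemented RPMI 1640.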
Sm TGR inh – blocks Schistosoma mansoni thioredoxin glutathione reductase; purified TGR, DTNB reduction, TNB absorbance 405 nm; Q962Y6; 360,000 compounds, 3% hits; Potency, µM (highest dose often 114 µM), most hits filed as inhibitors; further: nearly all actives have a fitted effect of over 60% in size
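First, TGR (20 nM dispensed) and NADPH were mixed with compound. Second, a 15 min room-temperature incubation followed. Third, further NADPH and then DTNB were added to start the reaction. Finally, TNB absorbance was monitored kinetically.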
Pf growth 96h – inhibits malaria parasite growth, 96 h | P. falciparum luciferase reporter growth, 96 h | Potency, µM (series often up to 28.7 µM), actives largely listed as inhibitors | 320,000 compounds, 6.9% hits | AID 504834
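Compounds incubated with erythrocytes infected by luciferase-expressing P. falciparum (2% hematocrit, 0.05% parasitemia final) for 96 hours, 37 C in 5% CO2. Growth inhibition scored as decreased luciferase luminescence.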
AMA1 RON2 block – AMA1-RON2 (P. falciparum) interaction inhibition. AlphaScreen AMA1-biotinylated RON2 peptide binding. Potency, µM (titrated, usually from 58.2 µM), most hits filed as inhibitors. 360,000 compounds, 0.2% hits. AID 720542; further: nearly all actives have a fitted effect of over 45% in size
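AMA1 (3D7) with his tag at 25 nM final met compounds first, then biotinylated RON2 peptide at 25 nM; detection used donor plus acceptor beads, 10 µg/mL apiece, read by AlphaScreen after 30 min at room temperature.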
A number is an active result; - = inactive; ? = inconclusive; . = no result shown; [ ] = remark or other dose. Unless noted, the call rests on the fitted dose curve; in most records, active means well fitted curve in the direction sought with a large enough effect; inconclusive means small, poorly fitted or top-dose-only effect, or another doubt; inactive means no such curve, though single readings can be large; an effect the other way counts as inactive or inconclusive.

SMILES	NS1 function inh	Pf growth 48h	Sm TGR inh	Pf growth 96h	AMA1 RON2 block
COc1cccc(NC(=O)[C@H](CC(C)C)NC(=O)N2CCn3c2nc2ccccc23)c1	-	?	-	5.9µM	-
CCOC(=O)c1cnc2cc(C(F)(F)F)ccc2c1N1CCN(c2cccc(Cl)c2)CC1	.	.	-	.	.
C=C(C)COc1ccc(-c2nc(N)ncc2Oc2ccc(OC)cc2)c(O)c1	-	?	-	-	-
CCOc1ccc(CCNC(=O)COC(=O)c2cc(S(=O)(=O)N3CCOCC3)ccc2F)cc1OCC	-	?	-	13µM	-
O=C(CCC(=O)c1cccs1)NNC(=O)c1cccc(Cl)c1	.	-	-	-	-
O=c1[nH]c(=O)n(Cc2ccco2)c(O)c1C=NC1CC1	-	-	-	-	-
O=C(NC(=S)NC1CCCc2ccccc21)c1ccc(F)cc1 (centres undefined)	-	-	17.8µM	?	-
CCOc1ccccc1NC(=O)CSc1nc(=O)[nH]c2c1CCCC2	.	.	-	.	.
NS(=O)(=O)c1ccc(Oc2ccc(S(N)(=O)=O)cc2)cc1	.	-	-	-	-
COc1ccc(CN(CCC(c2ccccc2)c2ccc(OC(C)C)cc2)C(=O)CCl)cc1OC (centres undefined)	-	?	?	3.7µM	-
CC(C)CC(c1nnnn1CC1CCCO1)N1CCN(c2nc3ccccc3s2)CC1 (centres undefined)	-	?	-	-	-
CC1CCCCC12NC(=O)N(CC(=O)Nc1nccs1)C2=O (centres undefined)	.	.	.	.	-
COc1cccc(C(=O)Nc2ccc3oc(-c4cccc5c(Br)cccc45)nc3c2)c1	.	.	-	.	.
Cc1ccccc1Nc1nc(N)nc(COC(=O)c2ccccc2)n1	-	-	-	-	-[11.6 µM]
CC(C)(C)[C@]1(O)CCN2C[C@H]3c4ccccc4CCc4cccc(c43)[C@@H]2C1	-	8.3µM	-	3.7µM	-
O=C(NCCC1CCCCN1S(=O)(=O)c1ccccc1)C(=O)NCc1ccccn1 (centres undefined)	.	-	-	?	-
N#Cc1c(-c2ccc(F)cc2)cc(-c2cccnc2)nc1N	-	-	-	-	-
O=S(=O)(NCc1ccco1)c1ccc(Cl)cc1Cl	-	-	45µM	?	-
COC(=O)C1=C(c2ccc(-c3ccccc3)c(F)c2)C[C@@H]2CC[C@H]1N2C(=O)NCCc1ccccc1	.	6.57µM	-	?	-
COc1ccc(CNC(=O)CSc2ncc3c(n2)-c2ccc(Cl)cc2N(Cc2ccc(F)cc2)S3(=O)=O)cc1OC	.	.	-	.	.
CNc1nnc(Sc2ncccc2[N+](=O)[O-])s1	-	9.28µM	?	?	-
CC(C)(C)OC(=O)N1CCC(c2c(C(=O)NCc3ccco3)cnn2-c2ccccc2)CC1	.	.	-	.	.
CCN(C(=O)COC(=O)C1=COCCO1)c1c(N)n(Cc2ccccc2)c(=O)[nH]c1=O	.	-	-	-	-
Cc1cccc(Nc2cc(=O)[nH]c(=O)[nH]2)c1	-	-	-	12µM	-
CCCCOCCCn1c(N)c(C(=O)OCCOC)c2nc3ccccc3nc21	-	?	-	10µM	-
SMILES	NS1 function inh	Pf growth 48h	Sm TGR inh	Pf growth 96h	AMA1 RON2 block
COc1ccc(C(CC(=O)N2CCCC2)c2c(OC)cc(OC)c3ccc(=O)oc23)cc1 (centres undefined)	-	?	-	?	-
CCOc1nc(-c2ccc(C)cc2)ccc1-c1noc(-c2ccccc2F)n1	.	.	-	.	.
O=C(CSc1cccc[n+]1[O-])C12CC3CC(CC(C3)C1)C2	.	-	-	4.15µM	-
O=C1CSC(=S)N1N=Cc1ccccc1O	.	.	.	.	-
Cc1ccc(S(=O)(=O)NC(=NC2CCCCC2)c2ccccc2)cc1	-	-	-	-	-
COc1ccc2c(c1)c(CC(=O)NCc1cc([N+](=O)[O-])ccc1O)c(C)n2C(=O)c1ccc(Cl)cc1	?	?	-	5.86µM	-
C#CCOCCOCCOCCNc1nc(N2CCOCC2)nc(N2CCN(C(=O)[C@H](CCC(=O)O)n3cc(C(N)[C@H](C)CC)nn3)CC2)n1 (some centres undefined)	-	-	20µM	-	-
CCc1ccc2nc(Nc3ccc(OC)cc3OC)c(C#N)cc2c1	-	-	-	-	-
COc1ccc(CCN2CCCn3c2nc2c3c(=O)n(CC(C)C)c(=O)n2C)cc1OC	-	?	-	?	-
COc1ccccc1N1CCN(C(=O)CN(C)S(=O)(=O)c2ccc3c(c2)c(=O)n(C)c(=O)n3C)CC1	.	?	-	-	-
Cc1cccc(C)c1NC(=O)Cn1nnc(S(=O)(=O)c2ccccc2)c1N	.	.	-	.	.
Cc1cccc(C(=O)Nc2cc(=O)n(C)c(=O)n2C)c1	-	-	-	-	-
Cn1ccnc1Sc1cc(NCCCO)c([N+](=O)[O-])c2nonc12	.	?	0.71µM	-	-
CCOc1ccc(N=c2cc(-c3ccc(OC)cc3)oc3ccccc23)cc1	-	?	-	?	14µM
CC(C)CNC(=O)C1CCN(c2ccc(S(=O)(=O)N3CCOCC3)cc2)CC1	-	7.38µM	-	.	-
O=C(NC1CCCc2ccccc21)c1cn2ccccc2n1 (centres undefined)	.	-	-	-	-
O=Cc1ccc2noc(-c3ccc(Cl)cc3)c2c1	-	-	50µM	.	-
COc1ccc(C(=O)n2nc(-c3ccco3)nc2N)cc1	-	-	32µM	-	-
COc1ccc(NC(=O)CN2C(=O)N(C)Cc3ccccc32)c(C)c1	.	-[5.75 µM]	-	14.7µM	-
Cc1ccc(NC(=S)N2CCC(c3ccccc3)C2)c(Cl)c1 (centres undefined)	.	-	-	-	-
COCCNC(=O)CCc1nnc(Cc2ccc(-c3ccccc3)cc2)o1	-	-	-	12µM	-
Cc1ccc(Nc2cc(=O)[nH]c(=O)[nH]2)cc1C	.	?	-	-	-
O=C(CSc1ccc([N+](=O)[O-])cn1)Nc1ccc2c(c1)OCO2	-	-	-	-	-
Cc1cccc(C(CC(=O)N2CCCC2)c2ccccc2)c1O (centres undefined)	-	-	-	-	-
